Only some compounds are listed: those with a hit (about 7.9% of all), similar ones and a draw of the others.
KB-3-1 cytotox = KB-3-1 parental cell cytotoxicity; 1.4% of 400,000 active; KB-3-1 viability, CellTiter-Glo ATP luminescence, 72 h; Potency, µM (top dose mostly 46.1 µM), usual class: cytotoxic; note: % is set by controls: 0 for no effect and ±100 for the full control effect; nearly all actives have a fitted effect of over 60% in size
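Parental KB-3-1 adenocarcinoma cells in phenol-red-free DMEM with 10% FBS were pin-treated with compounds at several concentrations, incubated 72 h at 37 °C, and viability read by CellTiter-Glo luminescence; concentration-effect curves were fitted after normalization.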
SW480 rerep = inducers of DNA re-replication in SW480 colon cancer cells. SW480 DNA re-replication, Hoechst DNA content imaging, 48 h. 1.8% of 340,000 active. Potency, µM (doses to about 46.1 µM), for inactives: at the highest dose re-replication activation, usual class: activators. AID 624297; note: % of control where 0% means no effect; nearly all actives have a fitted effect of over 55% in size
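First, 250 cells per well were seeded. Next, compound or vehicle (23 nL) was pinned in, plates sat 48 hr at 37 C. Finally Hoechst was added for 40 min before fluorescence scanning.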
HT1080 IDH1KD tx = kills HT-1080 cells with IDH1 knockdown. 2% of 360,000 active. AID 686971. Potency, µM (highest dose often 46.1 µM), without a hit: top-dose activity, negative = toxicity, actives largely listed as cytotoxic. HT-1080 IDH1 knockdown viability, ATP luminescence, 48 h;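 note: 0% = DMSO wells and -100% = cell-free medium wells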
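CellTiter-Glo luminescence after 48 h compound exposure at 37 degrees C of IDH1-knockdown HT-1080 cells in 5% FBS RPMI. %Activity scaled between DMSO wells and cell-free media wells, with curves fitted and assigned curve classes.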
MCF10A rerep = DNA re-replication induction in MCF 10a cells. 2.9% of 350,000 active. Potency, µM (doses to about 46.1 µM), without a hit: at the top dose activity, positive = re-replication, usual class: activators. MCF 10A DNA re-replication, Hoechst nuclear intensity, 48 h; note: % of control where 0% means no effect; nearly all actives have a fitted effect of over 50% in size
KB-V1 MDR tox = KB-V1 MDR subline cytotoxicity; KB-V1 MDR cells viability, CellTiter-Glo, 72 h; Potency, µM (titrated, usually from 46.1 µM), actives largely listed as cytotoxic; 3.4% of 400,000 active; AID 1347076; note: % is set by controls: 0 for no effect and ±100 for the full control effect; nearly all actives have a fitted effect of over 60% in size
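Cells of the MDR subline KB-V1 are plated, dosed with compound at multiple concentrations, and incubated 72 h at 37 degrees C; CellTiter-Glo is then added and luminescence read after 10 min.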
HT1080NT lethal = kills 2HG-producing HT-1080-NT fibrosarcoma cells. HT-1080-NT fibrosarcoma viability, CellTiter-Glo ATP luminescence, 48 h. 1.6% of 360,000 active. AID 686970. Potency, µM (highest dose often 46.1 µM), without a hit: top-dose activity, negative = less viability, actives largely listed as cytotoxic;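 note: NT is the 2HG producing partner of a matched IDH1 knockdown line; 0% = DMSO-treated cells and -100% = media-only wells without cells; nearly all actives have a fitted effect of over 55% in size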
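HT-1080-NT; 750 cells/well; 5% FBS RPMI; 48 h compound, 37 degrees C; CellTiter-Glo luminescence; curve fitting and curve-class assignment.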
Active calls of the source: *; i = inactive; ? = inconclusive; / = no result given; ! = not confirmed by another sample; [ ] = another dose, or the depositor's remark. Calls come from the whole dose curve; as a rule, active = well fitted curve in the direction sought with a large enough effect; inconclusive = small, poorly fitted or top-dose-only effect, or another doubt; inactive = no such curve, though single readings can be large; an effect the other way counts as inactive or inconclusive. Potency is the fitted concentration of half-maximal effect.

SMILES	KB-3-1 cytotox	SW480 rerep	HT1080 IDH1KD tx	MCF10A rerep	KB-V1 MDR tox	HT1080NT lethal
CCCCCCCNC(=O)C1(CC2CC(c3cccc(Br)c3)=NO2)CCN(C(=O)CCCCCBr)CC1 (stereo not given)	?	28.9%	?	?	i	16.4µM*
Cc1ccc2nc(SCn3nnc4ccccc4c3=O)[nH]c2c1	i	0.0%	-8.0%	?	23.1µM*	-2.1%
COc1ccc(Oc2nc3c(c(=O)n(C)c(=O)n3C)n2Cc2ccccc2Cl)cc1	i	/	/	/	i	/
CC1(Cc2ccccc2Cl)C(=O)Nc2ccc(OC(F)(F)F)cc21 (stereo not given)	i	/	29.1µM*	/	i	?
CCCOc1ccc(C2C(=O)N(C3CCCCCC3)CC(=O)N2Cc2ccco2)cc1OC (stereo not given)	i	8.1%	-6.8%	9.4%	1.3µM*	-11.8%
C[C@]12c3[nH]c4cc(-c5ccco5)ccc4c3CCN1C(=O)[C@@H](CC(=O)NCc1cccc(C(F)(F)F)c1)C[C@@H]2C(=O)N1CCCCC1	18.4µM*	?	?	-40.7%	?	?
CC(Nc1nc(-c2ccc(F)cc2)cs1)c1nc2cc(Cl)c(N3CCCCC3)cc2n1CCCO (stereo not given)	?	?	?	20.6µM*	?	2.4%
COc1cccc(N2CCN(c3ncnc4c3cnn4-c3ccc(C)cc3C)CC2)c1	10.3µM*	5.4%	?	6.51µM*	?	23.1µM*
Cc1cccc(N(Cc2cc(=O)[nH]c3ccccc23)C(=O)CCl)c1	i	?	?	?	?	20.6µM*
O=C(Cn1ncc(Cl)c(Cl)c1=O)N1CCc2ccccc21	?	-2.2%	2.91µM*	10.3µM*	?	4.61µM*
O=C(O)/C(=C\c1ccccc1)c1ccc2ccccc2c1	i	-9.9%	-1.1%	-3.0%	i	6.6%
CCOC(=O)c1cc2ccc(OC(=O)c3ccco3)cc2oc1=O	i	29.6%	?	3.26µM*	i	-3.6%
CN1/C(=C\C(=O)c2cccnc2)Sc2ccccc21	i	7.31µM*	-8.9%	28.4%	?	-12.0%
O=C(Nc1ccccc1)N1CCCN(Cc2c(F)cccc2Cl)CC1	i	0.1%	1.1%	-0.2%	i	-13.1%
CSc1ccc2c(c1)C(N1CCN(C)CC1)Cc1ccccc1S2 (stereo not given)	i	26.6µM*!	20.6µM*	26.6µM*	i	25.9µM*
COc1cc(OC)c(NC(=O)N2CCOc3ccc(C)cc32)cc1Cl	i	/	/	/	i	/
O=C(CNC(=O)c1cc(-c2ccccc2)nn1-c1ccccc1)Nc1ccccc1Br	i	-24.1%	1.0%	11.6µM*	i	-1.3%
COc1cccc(Oc2ccc(C(F)(F)F)cc2NC(=O)CN2C(=O)NC3(CCCC3)C2=O)c1	?	57.2%	-22.3%	18.4µM*	i	?
O=C1c2cccc3c([N+](=O)[O-])ccc(c23)C(=O)N1c1ccccn1	i	11.6µM*	?	4.11µM*	?	25.9µM*
O=C(COC(=O)COc1cccc(Br)c1)NCc1ccc2c(c1)OCO2	i	-5.6%	17.0%	-0.9%	i	15.6%
Cc1ccccc1N1CCN(c2ncnc3c2cnn3Cc2ccc(Cl)cc2)CC1	18.4µM*	16.9%	-12.1%	3.5%	?	-5.2%
Cc1ccc(-c2[nH]ncc2/C=N/n2c(C)nc3ccccc3c2=O)cc1	i	-6.6%	-1.3%	?	i	-10.6%
CN(C)CCCOc1ccc(-c2cccc3nncn23)cn1	i	/	27.4%	/	i	?
CC(=O)Nc1cccc(-c2ccnc3c2CC(C)(C(=O)Nc2ccccc2)O3)c1 (stereo not given)	i	/	0.0%	/	i	-14.2%
Cc1ccccc1Nc1nc(N)nc(CSc2nc3ccccc3s2)n1	i	-4.1%	6.1%	23.3%	16.4µM*	6.9%
SMILES	KB-3-1 cytotox	SW480 rerep	HT1080 IDH1KD tx	MCF10A rerep	KB-V1 MDR tox	HT1080NT lethal
O=C(NNC(=O)c1ccncc1)c1ccncc1	i	-1.9%	-1.8%	6.6%	i	-11.3%
CC(=O)c1cccc(CN2CCC(n3nccc3NC(=O)CCc3ccccc3)CC2)c1	i	13.8%	2.0%	-2.5%	?	1.1%
CCN(CC)c1c([N+](=O)[O-])ncn1C	i	-4.0%	11.9%	1.3%	i	9.9%
CCOc1ccc(CCNC(=O)Cn2c(=O)oc3ccccc32)cc1OCC	i	-3.4%	-6.8%	-4.2%	18.4µM*	22.3%
COc1ccccc1-c1nnc2sc(COc3ccccc3)nn12	i	1.5%	-15.3%	3.4%	i	-2.2%[9.24 µM]
CCOc1cc(-c2cc(-c3ccc(C)cc3)nc(N)c2C#N)ccc1O	5.8µM*	16.4µM*	12.6µM*	20.6µM*	8.2µM*	8.91µM*
CCCCN1C(=O)C(O)(CC(=O)c2ccco2)c2cc(Br)ccc21 (stereo not given)	14.6µM*	14.6µM*	?	?	i	?
COc1cccc(C(=O)Nc2ccc(S(=O)(=O)N3CCCCC3)cc2)c1OC	i	12.2%	-15.0%	?	?	-7.4%
COc1ccccc1C(=O)OCC(=O)NC12CC3CC(CC(C3)C1)C2	i	3.5%	4.3%	0.3%	i	-0.6%
Cc1nn(CC(=O)N2c3ccccc3NC(=O)C2(C)C)c(C)c1[N+](=O)[O-]	i	21.7%	-4.6%	?	i	-3.1%
O=C(COc1ccc(Br)cc1)N(Cc1ccccc1)c1ccccn1	i	-2.7%	-11.1%	11.4%	18.4µM*	3.0%
CN(Cc1ccccc1)C(=S)NC(=O)c1ccc(-c2ccccc2)cc1	i	1.1%	?	9.7%	i	-24.8%
CCOc1ccccc1CN1CCCC(C(=O)Nc2cccc(-n3cccn3)c2)C1 (stereo not given)	?	-1.7%	23.1µM*	2.1%	i	23.1µM*
CCCCNC1=CC(=O)C(=O)c2ccccc21	i	-40.4%	23.1µM*	6.6%	i	-5.2%
CCOc1ccc(NS(=O)(=O)c2cc3c4c(c2)CCN4C(=O)CC3)cc1	i	0.3%	-7.9%	7.9%	?	-1.2%
COC(=O)c1ccccc1NC(=O)c1c(Br)cnn1C	i	-7.2%	-14.0%	-6.4%	?	-17.9%

Assay outcomes: PubChem BioAssay, National Center for Advancing Translational Sciences (NCATS)
